For 10 compounds, Potency and outcome results are on record in PubChem BioAssay (NCATS).

Assay [1] concerns the target DNA repair nuclease/redox regulator APEX1 (Homo sapiens) (UniProt P27695). The assay is described as follows: qHTS Validation Assay for Inhibitors of the Human Apurinic/apyrimidinic Endonuclease 1 (APE1) (AID 1705;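 note: TAMRA fluorescence gain over two minutes as APE1 cuts a quenched THF abasic duplex; series mostly up to about 57 µM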). In outline:
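Substrate: 50 nM final fluorophore/quencher THF-abasic duplex. Enzyme preincubated with compounds 15 min, RT. Progress derived from fluorescence difference, third minus first kinetic read.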

Assay [2] can be described thus: Counterscreen for APE1 Inhibitors: Fluorescent Dye Displacement Validation Assay (AID 1707). In outline:
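ThO 250 nM + dsDNA 50 nM (THF abasic site, 5'-TAMRA), Tris-HCl pH7.5/50mM NaCl/2 mM MgCl2/0.01% Tween-20; compounds pin-transferred; ex 480/em 540 nm endpoint. Neutral = no compound; no-DNA ThO wells = negative control.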

Assay [3] addresses Endonuclease 4 (Escherichia coli (strain K12)) (UniProt P0A6C1). The assay is described as follows: Counterscreen for APE1 Inhibitors: qHTS Validation Assay for Inhibitors of Endonuclease IV (AID 1708). In short, it runs like this:
(§1)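 qHTS concentration-response format; LOPAC1280 tested under APE1-screen conditions. 2 nM enzyme, 15 min compound preincubation at RT, then 50 nM TAMRA/BHQ-2 abasic substrate; kinetic fluorescence read, three reads at 60 s intervals.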

Assay [4] in a line: qHTS for differential inhibitors of proliferation of Plasmodium falciparum line 7G8 (AID 1815).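 Note: parasite growth measured after three days of incubation.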 Note: potency is the fitted concentration of half-maximal effect.
The nature of assay [5]: qHTS for differential inhibitors of proliferation of Plasmodium falciparum line 3D7 (AID 1876). Note: potency is the fitted concentration of half-maximal effect.
Assay [6] is described as follows: qHTS for differential inhibitors of proliferation of Plasmodium falciparum line D10 (AID 1877).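 Note: parasites grown with compound for 72 h before DNA staining.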 Note: potency is the fitted concentration of half-maximal effect.
A short description of assay [7]: qHTS for differential inhibitors of proliferation of Plasmodium falciparum line Dd2 (AID 1882). Note: nearly all actives have a fitted effect of over 65% in size. Note: potency is the fitted concentration of half-maximal effect. As to conditions: Potency: Plasmodium falciparum Dd2 proliferation inhibition. In outline: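 Dd2-infected erythrocytes (0.3% parasitemia, 2.5% hematocrit final) incubated with compound 72 h at 37 C, 5% CO2; lysed with saponin/Triton buffer containing SYBR Green I, incubated overnight in the dark, then read by fluorescence (485/535 nm). Normalized to 0.29 uM artemisinin and DMSO.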

The nature of assay [8]: qHTS for differential inhibitors of proliferation of Plasmodium falciparum line HB3 (AID 1886).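 Note: parasites grown with compound for 72 h before SYBR Green readout.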 Note: potency is the fitted concentration of half-maximal effect. As to conditions: Potency: Plasmodium falciparum HB3 proliferation inhibition.
Assay [9] can be described thus: qHTS Assay for Modulators of Human Peripheral Myelin Protein 22 (PMP22) Expression/Activity (AID 1967; active = well fitted curve in the direction sought with a large enough effect in the signal ratio; the % refers to the signal ratio). In short, it runs like this:
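Engineered MSC80 cells, Pmp22-promoter green and EF-alpha red luciferase reporters; 24h compound treatment at 37 °C. Concentration-response fits on green, red and ratio signals, each overlap-corrected, with %Activity normalized to untreated wells.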

The target of assay [10] is Ferritin light chain (Equus caballus) (UniProt P02791). The assay is described as follows: qHTS Validation Assay for Identification of Novel General Anesthetics (AID 2323). Note: series mostly up to about 77 µM. In outline: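 Normalized fluorescence response, scaled between free 1-AMA and 1-AMA/apoferritin complex, fitted to a four-parameter Hill equation for concentration-effect values. Binding mix: 10 uM horse-spleen apoferritin, 50% saturated 1-AMA in PBS; read 380/535 nm after 10 min.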

Assay [11] deals with ATP-dependent DNA helicase Q1 (Homo sapiens) (UniProt P46063). Briefly: qHTS Validation Assay for Inhibitors of RecQ-Like Dna Helicase 1 (RECQ1) (AID 2353). In short, it runs like this: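 50 nM RECQ1T1 preincubated 15 min with compound in Tris pH 8.0 buffer with MgCl2, DTT, Tween-20 and 2.5 ug/ml poly(dI-dC); started with 200 nM TAMRA/BHQ-2 forked duplex and 2 mM ATP. Unwinding read as fluorescence (525/598 nm), two reads 2 h apart.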

Assay [12] has as its target RecQ-like DNA helicase BLM (Homo sapiens) (UniProt P54132). The assay is described as follows: qHTS Validation Assay for Inhibitors of Bloom's syndrome helicase (BLM) (AID 2364). In short, it runs like this:
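Forked 20-bp duplex substrate (200 nM, TAMRA/BHQ-2) plus 2 mM ATP added after 15 min compound preincubation with 50 nM enzyme, pH 8.0, poly(dI-dC) 2.5 ug/ml. Strand separation followed by fluorescence (525/598 nm) over 2 h, normalized to enzyme-free and DMSO controls.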

Assay [13] is described as follows: Cytometric Cell-Based qHTS for Inhibitors of the mTORC1 Signaling Pathway in MEF (Tsc2-/-, p53-/-) Cells (AID 2660).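 Note: Tsc2 and p53 null MEFs carrying empty vector with compound for 24 h; percent of cells above a phospho-rpS6 to PI ratio cutoff in each well; series mostly up to about 38 µM.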 In outline: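 Percent of cells positive for normalized phospho-S6 staining is reported, with the cutoff set from rapamycin (7.5 nM) versus DMSO wells. Tsc2-/-, p53-/- MEFs received compound for 24 hrs.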
Assay [14] can be described thus: High Content Imaging Cell-Based qHTS for Inhibitors of the mTORC1 Signaling Pathway in MEF (Tsc2-/-, p53-/-) Cells (AID 2666).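 Note: percent of cells scored positive for phospho-rpS6 Ser235/236 immunostaining by imaging.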 In short, it runs like this: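 Cells were plated, dosed with compound after 24 hrs, and incubated another 24 hrs at 37 degree Celsius. Fixed cells were immunostained for phospho-rpS6 Ser235/236 and counterstained, and the normalized signal was scored as % active cells against rapamycin and DMSO controls.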

The nature of assay [15]: High Content Imaging Cell-Based qHTS for Inhibitors of the mTORC1 Signaling Pathway in MEF Cells (AID 2667).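 Note: Tsc2-/- p53-/- MEFs stably re-expressing wild-type Tsc2 exposed 24 h; series mostly up to about 38 µM.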 In short, it runs like this:
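Immunofluorescence for rpS6 phosphorylation in MEFs of Tsc2-/-, p53-/- background rescued with WT Tsc2. Compound exposure lasted 24 hrs. Inhibition was scored against rapamycin-treated control wells.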

Assay [16] in a line: qHTS for differential inhibitors of proliferation of Plasmodium falciparum line GB4 (AID 1816).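 Note: parasite growth measured after 72 h incubation.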 Note: potency is the fitted concentration of half-maximal effect. To be noted: Potency: Plasmodium falciparum GB4 proliferation inhibition.
Assay [17] can be described thus: qHTS for differential inhibitors of proliferation of Plasmodium falciparum line W2 (AID 1883).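 Note: parasites grown with compound for 72 h before lysis and staining.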 Note: potency is the fitted concentration of half-maximal effect. To be noted: Potency: Plasmodium falciparum W2 proliferation inhibition.
Assay [18] deals with Endonuclease 4 (Escherichia coli (strain K12)) (UniProt P0A6C1). Briefly: Counterscreen for APE1 Inhibitors: qHTS Assay for Inhibitors of Endonuclease IV (AID 2565). In outline:
as §1

The target in assay [19] is DNA repair nuclease/redox regulator APEX1 (Homo sapiens) (UniProt P27695). Briefly: Confirmation qHTS Assay for Inhibitors of the Human Apurinic/apyrimidinic Endonuclease 1 (APE1) (AID 2572).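 Note: fluorescence gain from purified APE1 cutting a TAMRA/BHQ-2 THF abasic duplex; nearly all actives have a fitted effect of over 30% in size.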 In short, it runs like this:
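Enzyme and test compound were incubated for 15 min at room temperature, after which a 50 nM (final) double-stranded abasic-site substrate bearing 5'-TAMRA and 3'-BHQ-2 was added. Incision was followed as fluorescence increase over three reads.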

Inconclusive results are not listed. The list shows a part of the results. Calls of active or inactive are those of the source. Unless noted, calls come from the whole dose curve; as a rule, active = well fitted curve in the direction sought with a large enough effect; inconclusive = small, poorly fitted or top-dose-only effect, or another doubt; inactive = no such curve, though single readings can be large; an effect the other way counts as inactive or inconclusive.

Sequence of DNA repair nuclease/redox regulator APEX1 (Homo sapiens) (P27695 whole entry, looked up): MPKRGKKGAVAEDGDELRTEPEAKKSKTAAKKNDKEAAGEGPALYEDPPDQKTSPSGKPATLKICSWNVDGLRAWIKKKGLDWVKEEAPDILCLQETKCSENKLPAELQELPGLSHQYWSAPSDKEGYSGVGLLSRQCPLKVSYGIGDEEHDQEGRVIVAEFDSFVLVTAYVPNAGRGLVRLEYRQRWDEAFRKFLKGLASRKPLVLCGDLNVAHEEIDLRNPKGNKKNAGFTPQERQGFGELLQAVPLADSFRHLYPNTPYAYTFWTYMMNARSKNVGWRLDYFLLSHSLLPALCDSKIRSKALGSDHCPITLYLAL
Sequence of RecQ-like DNA helicase BLM (Homo sapiens) (P54132 whole entry, looked up): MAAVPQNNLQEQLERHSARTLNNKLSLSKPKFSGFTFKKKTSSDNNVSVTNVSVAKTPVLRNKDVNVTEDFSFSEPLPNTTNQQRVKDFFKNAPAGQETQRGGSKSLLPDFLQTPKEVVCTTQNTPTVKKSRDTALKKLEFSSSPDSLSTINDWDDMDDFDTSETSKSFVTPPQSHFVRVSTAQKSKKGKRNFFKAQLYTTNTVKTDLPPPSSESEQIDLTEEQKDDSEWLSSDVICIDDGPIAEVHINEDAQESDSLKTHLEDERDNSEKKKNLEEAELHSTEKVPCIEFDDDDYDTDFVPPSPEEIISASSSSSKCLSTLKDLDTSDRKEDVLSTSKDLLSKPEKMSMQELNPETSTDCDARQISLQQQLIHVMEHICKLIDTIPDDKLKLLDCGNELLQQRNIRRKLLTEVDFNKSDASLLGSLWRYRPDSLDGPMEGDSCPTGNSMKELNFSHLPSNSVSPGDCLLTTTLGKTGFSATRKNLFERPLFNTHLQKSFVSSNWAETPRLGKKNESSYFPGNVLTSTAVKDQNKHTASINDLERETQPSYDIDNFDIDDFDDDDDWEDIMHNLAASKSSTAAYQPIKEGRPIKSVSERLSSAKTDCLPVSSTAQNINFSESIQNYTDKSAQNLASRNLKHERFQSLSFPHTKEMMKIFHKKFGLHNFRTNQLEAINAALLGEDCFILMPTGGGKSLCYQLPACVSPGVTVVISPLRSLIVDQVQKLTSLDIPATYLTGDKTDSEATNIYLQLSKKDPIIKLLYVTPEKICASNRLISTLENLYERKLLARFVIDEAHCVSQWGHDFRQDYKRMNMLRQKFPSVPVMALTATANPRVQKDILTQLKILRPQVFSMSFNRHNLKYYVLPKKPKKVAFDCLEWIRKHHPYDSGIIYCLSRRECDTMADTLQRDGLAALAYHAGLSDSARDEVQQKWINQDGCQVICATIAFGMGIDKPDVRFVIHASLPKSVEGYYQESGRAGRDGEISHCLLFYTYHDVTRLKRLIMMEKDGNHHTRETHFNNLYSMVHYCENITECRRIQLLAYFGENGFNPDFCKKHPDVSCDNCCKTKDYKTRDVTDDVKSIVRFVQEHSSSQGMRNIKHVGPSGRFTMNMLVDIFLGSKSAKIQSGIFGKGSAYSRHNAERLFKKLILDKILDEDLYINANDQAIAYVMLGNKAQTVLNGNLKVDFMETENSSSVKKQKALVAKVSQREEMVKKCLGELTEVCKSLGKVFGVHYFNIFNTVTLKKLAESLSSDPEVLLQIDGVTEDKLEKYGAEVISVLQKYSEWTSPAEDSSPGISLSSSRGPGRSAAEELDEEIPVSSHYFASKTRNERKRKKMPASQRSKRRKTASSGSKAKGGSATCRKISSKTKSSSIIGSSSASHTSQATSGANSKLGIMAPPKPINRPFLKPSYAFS
Sequence of Ferritin light chain (Equus caballus) (P02791 2-175 limits assumed): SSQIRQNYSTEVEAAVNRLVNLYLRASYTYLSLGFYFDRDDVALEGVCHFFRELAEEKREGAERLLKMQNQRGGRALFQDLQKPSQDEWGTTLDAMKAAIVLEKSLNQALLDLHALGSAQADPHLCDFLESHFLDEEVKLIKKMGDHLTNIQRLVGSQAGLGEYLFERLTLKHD
Sequence of ATP-dependent DNA helicase Q1 (Homo sapiens) (P46063 whole entry, looked up): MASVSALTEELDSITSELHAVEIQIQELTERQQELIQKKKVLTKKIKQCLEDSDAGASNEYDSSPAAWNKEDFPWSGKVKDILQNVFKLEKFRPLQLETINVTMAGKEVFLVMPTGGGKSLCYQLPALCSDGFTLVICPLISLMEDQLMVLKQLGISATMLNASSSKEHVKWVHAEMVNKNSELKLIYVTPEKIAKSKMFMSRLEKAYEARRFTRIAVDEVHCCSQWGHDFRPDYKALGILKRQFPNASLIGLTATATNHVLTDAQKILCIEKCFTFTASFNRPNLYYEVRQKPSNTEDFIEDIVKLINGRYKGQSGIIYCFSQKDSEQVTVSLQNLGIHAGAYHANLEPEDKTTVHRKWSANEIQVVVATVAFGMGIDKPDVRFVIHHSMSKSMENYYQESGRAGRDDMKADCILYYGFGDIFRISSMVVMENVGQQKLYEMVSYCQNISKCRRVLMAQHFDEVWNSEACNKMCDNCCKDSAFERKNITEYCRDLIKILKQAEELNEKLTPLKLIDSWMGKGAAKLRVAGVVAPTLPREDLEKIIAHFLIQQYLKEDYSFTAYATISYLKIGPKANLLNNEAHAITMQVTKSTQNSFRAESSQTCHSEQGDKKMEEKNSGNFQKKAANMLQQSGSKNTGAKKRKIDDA

Regarding `CN1CCc2cccc(Cl)c2CC1`, the Potency result in assay [1], in assay [2], in [3], in [4], in assay [5] and in assay [6] was “inactive” each time. Also, the Potency entry in [7], in assay [8], in assay [11], in assay [12], in assay [13] and in assay [14] was “inactive” in each case. Besides, the Potency entry in assay [15] was “inactive”. For the same compound, the result in assay [9] and in [10] was inactive.
With `O=P(O)(O)C(Cl)(Cl)P(=O)(O)O`, the Potency entry in [1], in [2], in assay [4], in [16], in assay [5] and in assay [6] was “inactive” throughout. Moreover, the Potency result in assay [7], in assay [17], in [8] and in [12] was “inactive” in each case. The outcome in assay [9] and in assay [10] was inactive.
In the case of `CC(=O)NBr`, the Potency entry in assay [1], in assay [3], in [4], in assay [16], in assay [5] and in assay [6] was “inactive” each time. In addition, the Potency entry in assay [7], in assay [17], in [8], in assay [12], in [13] and in assay [14] was “inactive” in each case. Moreover, in [15], the Potency entry was “inactive”. For the same compound, the result in assay [9], in [10], in assay [18] and in assay [19] was inactive.
Take `CCCn1c(C)c(C(=O)c2ccc3ccccc3c2)c2ccccc21`: the Potency result in assay [1], in assay [2], in [7], in [13], in assay [14] and in assay [15] was “inactive” throughout. For the same compound, the Potency in assay [4] is 7.94 µM (active); in assay [16] it was 10 µM (active); in assay [5], 10 µM (active); in assay [6] it was 14.1 µM (active); in assay [17], 10 µM (active); in [8], 12.6 µM (active). Further, the compound was called inactive in assay [10].
For the compound `NC(=O)COc1c(F)cc(SCCNS(=O)(=O)c2ccccc2)cc1F`, the Potency result in assay [1], in assay [3], in assay [4], in assay [16], in assay [5] and in assay [6] was “inactive” throughout. Further, the Potency entry in assay [7], in assay [8], in assay [11], in assay [12], in [13] and in assay [14] was “inactive” throughout. The Potency result in assay [15] is “inactive”. In [10], the result was inactive.
With `NCCc1c[nH]c2ccc(C(N)=O)cc12`, the Potency result in [1], in [2], in assay [4], in assay [16], in assay [5] and in assay [6] was “inactive” in each case. For the same compound, the Potency entry in assay [7], in assay [8], in [11], in assay [12], in assay [13] and in assay [14] was “inactive” in each case. The Potency result in assay [15] was “inactive”. For the same compound, the result in assay [9] and in [10] was inactive.
On to `C[C@@H]1O[C@H](C[N+](C)(C)C)CS1`, for which the Potency entry in [1], in assay [3], in assay [4], in assay [16], in assay [5] and in assay [6] was “inactive” in each case. Also, the Potency result in assay [7], in assay [17], in assay [8], in assay [12], in assay [13] and in assay [14] was “inactive” in each case. Besides, the Potency result in assay [15] was “inactive”. The result in assay [9] and in [10] was inactive.
Regarding `NCC(CP(=O)(O)O)c1ccc(Cl)cc1` (stereo unspecified), the Potency entry in assay [1], in assay [2], in assay [4], in assay [16], in assay [5] and in [6] was “inactive” each time. In addition, the Potency result in [7], in assay [17], in assay [8], in assay [11], in assay [12] and in assay [13] was “inactive” in each case. The Potency entry in [14] and in assay [15] was “inactive” in each case. Further, the call in [10] was inactive.
Turning to `COC(=O)N1CCN(C(=O)Cc2ccc(Cl)c(Cl)c2)C(CN2CCCC2)C1` (stereo unspecified), the Potency entry in assay [1], in [2], in assay [3], in assay [11], in assay [13] and in [14] was “inactive” in each case. Also, the Potency result in assay [15] was “inactive”. Besides, the Potency is 12.6 µM (active) in [4], 10 µM (active) in assay [16], 7.94 µM (active) in [7] and 2.82 µM (active) in [17]. Also, in [10], the outcome was inactive.
For the compound `C[C@]12Cc3cn4c(nc3C=C1CCC1C2CC[C@@]2(C)[C@H]1CC[C@@]2(O)C#N)nc1ccccc14` (stereo partly specified), the Potency entry in assay [1], in assay [3], in [13], in assay [14] and in assay [15] was “inactive” each time. Further, the Potency in assay [4] is 1.26 µM (active); in assay [16], 3.16 µM (active); in [5], 2.82 µM (active); in [6], 5.01 µM (active); in assay [7] it was 3.55 µM (active); in assay [17], 2.82 µM (active). Also, the Potency in assay [8] is 5.62 µM (active). Also, the compound was classed as inactive in assay [10].
